Holding throughout (experiment): DAPPL (digital affinity profiling via proximity ligation, sequencing); 10 mM Tris-HCl pH 7.5, 50 mM NaCl, 1 mM DTT, 4% glycerol, room temperature, 30 min; GST-TFs on glutathione beads, 16-mer random dsDNA library, 0.1% formaldehyde crosslink after washing; high values mean tight binding
What all share (conditions): protein: recombinant; tags: N-terminal GST; dsDNA, one strand shown

One assay deals with T1, ERF (Homo sapiens, UniProt P50548 1-548).
T1 sequence: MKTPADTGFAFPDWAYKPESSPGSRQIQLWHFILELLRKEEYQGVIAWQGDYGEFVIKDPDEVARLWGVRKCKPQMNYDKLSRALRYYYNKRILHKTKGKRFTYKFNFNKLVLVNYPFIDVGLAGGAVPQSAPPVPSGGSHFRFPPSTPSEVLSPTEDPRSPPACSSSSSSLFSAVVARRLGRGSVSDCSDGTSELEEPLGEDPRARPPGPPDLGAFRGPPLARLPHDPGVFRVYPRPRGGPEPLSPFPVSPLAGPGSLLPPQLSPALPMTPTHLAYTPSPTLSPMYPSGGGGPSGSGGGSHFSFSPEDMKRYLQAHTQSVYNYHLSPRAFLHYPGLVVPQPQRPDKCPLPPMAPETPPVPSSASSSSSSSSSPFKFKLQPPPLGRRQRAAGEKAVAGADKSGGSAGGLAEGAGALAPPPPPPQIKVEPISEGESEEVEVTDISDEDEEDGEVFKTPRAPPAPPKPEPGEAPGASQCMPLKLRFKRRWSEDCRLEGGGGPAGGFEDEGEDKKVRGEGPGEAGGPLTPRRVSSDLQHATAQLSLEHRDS
The essentials:
(§1)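 A tag-only sample was pooled with DNA-barcoded human transcription factors that had been expressed in yeast as GST fusions and captured on glutathione beads. The pools were incubated for 30 min at room temperature with 200 nmole of a random double-stranded 16-mer DNA library in Tris/NaCl/DTT/glycerol buffer, then washed, crosslinked with 0.1% formaldehyde, proximity-ligated (BsaI/T4 ligase, 1 h, 37 °C), PCR-amplified and sequenced on an Illumina NextSeq500. Binding signal is each hexamer's read frequency for a factor divided by its frequency for the tag-only sample.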

The target in the next assay is T2, ETV3L (Homo sapiens, UniProt Q6ZN32 1-361).
T2 sequence: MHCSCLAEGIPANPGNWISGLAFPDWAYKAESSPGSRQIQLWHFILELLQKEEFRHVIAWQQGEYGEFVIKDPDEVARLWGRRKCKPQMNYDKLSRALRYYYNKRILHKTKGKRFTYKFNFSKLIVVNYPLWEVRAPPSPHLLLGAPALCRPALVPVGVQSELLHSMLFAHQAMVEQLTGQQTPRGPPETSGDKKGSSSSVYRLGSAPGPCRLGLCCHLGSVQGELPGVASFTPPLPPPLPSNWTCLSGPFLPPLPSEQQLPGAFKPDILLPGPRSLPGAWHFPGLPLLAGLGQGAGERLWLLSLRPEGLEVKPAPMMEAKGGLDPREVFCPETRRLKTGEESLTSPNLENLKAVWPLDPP
In short, it runs like this:
as §1

A further assay concerns the target T3, ETS2 (Homo sapiens, UniProt P15036 1-469).
T3 sequence: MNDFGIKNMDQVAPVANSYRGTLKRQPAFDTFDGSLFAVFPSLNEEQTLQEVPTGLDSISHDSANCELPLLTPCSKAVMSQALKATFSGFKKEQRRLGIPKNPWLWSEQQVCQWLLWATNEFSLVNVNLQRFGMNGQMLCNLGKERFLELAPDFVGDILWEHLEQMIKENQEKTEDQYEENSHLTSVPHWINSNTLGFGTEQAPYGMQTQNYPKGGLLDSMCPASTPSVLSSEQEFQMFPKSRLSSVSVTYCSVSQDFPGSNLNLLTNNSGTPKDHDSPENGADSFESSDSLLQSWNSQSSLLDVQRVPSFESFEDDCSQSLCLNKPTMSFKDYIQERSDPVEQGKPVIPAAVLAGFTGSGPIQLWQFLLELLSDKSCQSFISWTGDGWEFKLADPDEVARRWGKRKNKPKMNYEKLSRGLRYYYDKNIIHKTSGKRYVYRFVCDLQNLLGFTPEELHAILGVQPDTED
In short, it runs like this:
as §1

For another assay, the target named is T4, SPDEF (Homo sapiens, UniProt O95238 1-335).
T4 sequence: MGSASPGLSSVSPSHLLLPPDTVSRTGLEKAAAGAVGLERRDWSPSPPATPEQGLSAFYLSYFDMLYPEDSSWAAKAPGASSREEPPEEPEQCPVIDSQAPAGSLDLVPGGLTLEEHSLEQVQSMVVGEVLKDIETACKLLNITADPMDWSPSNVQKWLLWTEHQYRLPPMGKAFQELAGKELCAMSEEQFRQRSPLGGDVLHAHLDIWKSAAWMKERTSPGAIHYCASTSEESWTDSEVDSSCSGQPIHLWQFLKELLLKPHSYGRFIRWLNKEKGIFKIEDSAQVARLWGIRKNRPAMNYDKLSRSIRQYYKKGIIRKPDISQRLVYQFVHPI
In short, it runs like this: as §1

Another assay addresses T5, ETV7 (Homo sapiens, UniProt Q9Y603 1-341).
T5 sequence: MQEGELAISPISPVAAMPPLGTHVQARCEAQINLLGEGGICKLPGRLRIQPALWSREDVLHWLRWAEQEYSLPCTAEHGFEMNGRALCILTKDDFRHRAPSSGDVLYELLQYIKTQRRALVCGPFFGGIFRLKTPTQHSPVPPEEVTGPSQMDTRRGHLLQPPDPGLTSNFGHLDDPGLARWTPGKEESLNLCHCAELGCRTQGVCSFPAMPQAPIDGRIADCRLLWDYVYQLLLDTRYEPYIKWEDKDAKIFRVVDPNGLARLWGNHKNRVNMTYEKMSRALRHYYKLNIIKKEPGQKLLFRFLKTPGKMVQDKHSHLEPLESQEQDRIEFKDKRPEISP
The essentials:
as §1

In the next assay the target is T6, ELF5 (Homo sapiens, UniProt Q9UKW6-2 1-255).
T6 sequence: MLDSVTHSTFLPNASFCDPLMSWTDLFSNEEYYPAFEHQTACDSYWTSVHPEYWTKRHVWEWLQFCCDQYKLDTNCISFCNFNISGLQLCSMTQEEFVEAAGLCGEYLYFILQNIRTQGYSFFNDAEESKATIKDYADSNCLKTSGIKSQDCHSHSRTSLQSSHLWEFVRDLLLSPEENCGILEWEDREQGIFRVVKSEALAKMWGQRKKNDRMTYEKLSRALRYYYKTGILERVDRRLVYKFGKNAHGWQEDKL
The essentials:
as §1

Another assay concerns the target T7, ETV3 (Homo sapiens, UniProt P41162-2 1-143).
T7 sequence: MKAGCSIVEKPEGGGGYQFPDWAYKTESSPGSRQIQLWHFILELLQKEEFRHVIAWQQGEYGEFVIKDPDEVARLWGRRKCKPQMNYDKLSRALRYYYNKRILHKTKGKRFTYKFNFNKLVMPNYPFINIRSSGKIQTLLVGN
The essentials:
as §1

The target of another assay is ETV6 (Homo sapiens, UniProt P41212 1-452). In short, it runs like this:
as §1

ETV6, sequence (P41212 whole entry): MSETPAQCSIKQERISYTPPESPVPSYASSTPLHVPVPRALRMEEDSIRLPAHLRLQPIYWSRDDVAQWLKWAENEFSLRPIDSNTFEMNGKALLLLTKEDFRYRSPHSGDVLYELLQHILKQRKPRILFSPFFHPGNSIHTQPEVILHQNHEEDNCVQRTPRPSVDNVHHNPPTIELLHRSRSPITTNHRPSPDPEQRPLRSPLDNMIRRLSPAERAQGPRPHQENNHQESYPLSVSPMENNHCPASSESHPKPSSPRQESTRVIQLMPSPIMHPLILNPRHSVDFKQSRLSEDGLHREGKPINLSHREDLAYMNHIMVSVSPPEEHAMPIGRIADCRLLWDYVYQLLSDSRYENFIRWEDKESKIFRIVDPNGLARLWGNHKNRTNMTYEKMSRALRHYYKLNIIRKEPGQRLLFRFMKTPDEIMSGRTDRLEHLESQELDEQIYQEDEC

As for TGAATG, the binding signal is 1.14 fold enrichment (6-mer frequency, TF over GST control) with ERF; 1.2 fold enrichment (6-mer frequency, TF over GST control) with ETV3L; 1.25 fold enrichment (6-mer frequency, TF over GST control) in the assay with ETS2; 1.28 fold enrichment (6-mer frequency, TF over GST control) with SPDEF; 1.21 fold enrichment (6-mer frequency, TF over GST control) with ETV7; 1.21 fold enrichment (6-mer frequency, TF over GST control) in the assay with ELF5. Besides, the binding signal is 1.2 fold enrichment (6-mer frequency, TF over GST control) in the assay with ETV3 and 1.22 fold enrichment (6-mer frequency, TF over GST control) with ETV6.

In the case of GAAAAG, the binding signal with ERF is 1 fold enrichment (6-mer frequency, TF over GST control); in the assay with ETV3L, 1.09 fold enrichment (6-mer frequency, TF over GST control); with ETS2, 1.05 fold enrichment (6-mer frequency, TF over GST control); with SPDEF it was 1.01 fold enrichment (6-mer frequency, TF over GST control); with ETV7, 1.13 fold enrichment (6-mer frequency, TF over GST control); with ELF5, 1.12 fold enrichment (6-mer frequency, TF over GST control). In addition, in the assay with ETV6, the binding signal was 1.18 fold enrichment (6-mer frequency, TF over GST control).

For the sequence CACTGG, the binding signal is 1.17 fold enrichment (6-mer frequency, TF over GST control) in the assay with ERF; 1.16 fold enrichment (6-mer frequency, TF over GST control) in the assay with ETV3L; 1.01 fold enrichment (6-mer frequency, TF over GST control) in the assay with ETS2; 1.02 fold enrichment (6-mer frequency, TF over GST control) with SPDEF; 1.03 fold enrichment (6-mer frequency, TF over GST control) in the assay with ETV7; 1.07 fold enrichment (6-mer frequency, TF over GST control) with ETV3. Moreover, the binding signal with ETV6 is 1.04 fold enrichment (6-mer frequency, TF over GST control).

As for CGATCG, the binding signal with ERF is 1.04 fold enrichment (6-mer frequency, TF over GST control); in the assay with ETV3L, 1.03 fold enrichment (6-mer frequency, TF over GST control); with ETS2, 1.04 fold enrichment (6-mer frequency, TF over GST control); with SPDEF, 1.1 fold enrichment (6-mer frequency, TF over GST control); with ETV7 it was 1 fold enrichment (6-mer frequency, TF over GST control); with ETV3, 1.09 fold enrichment (6-mer frequency, TF over GST control). Also, the binding signal with ETV6 was 1.03 fold enrichment (6-mer frequency, TF over GST control).

For TCACAG, the binding signal with ERF is 1.02 fold enrichment (6-mer frequency, TF over GST control); with ETV3L it was 1.13 fold enrichment (6-mer frequency, TF over GST control); with ETS2, 1.06 fold enrichment (6-mer frequency, TF over GST control); in the assay with SPDEF it was 1.05 fold enrichment (6-mer frequency, TF over GST control); with ETV7, 1.11 fold enrichment (6-mer frequency, TF over GST control); with ETV3, 1.06 fold enrichment (6-mer frequency, TF over GST control). Besides, the binding signal with ETV6 was 1.11 fold enrichment (6-mer frequency, TF over GST control).

As for TAGAAA, the binding signal with ERF was 1.04 fold enrichment (6-mer frequency, TF over GST control); with ETV3L, 1.08 fold enrichment (6-mer frequency, TF over GST control); in the assay with ETS2, 1.08 fold enrichment (6-mer frequency, TF over GST control); with SPDEF, 1.04 fold enrichment (6-mer frequency, TF over GST control); with ETV7, 1.12 fold enrichment (6-mer frequency, TF over GST control); in the assay with ETV3, 1.05 fold enrichment (6-mer frequency, TF over GST control). The binding signal with ETV6 was 1.06 fold enrichment (6-mer frequency, TF over GST control).

As to GCTTGG, the binding signal with ERF is 1.18 fold enrichment (6-mer frequency, TF over GST control); in the assay with ETV3L it was 1.01 fold enrichment (6-mer frequency, TF over GST control); with ETS2, 1.14 fold enrichment (6-mer frequency, TF over GST control); with SPDEF, 1.08 fold enrichment (6-mer frequency, TF over GST control); in the assay with ETV7 it was 1.13 fold enrichment (6-mer frequency, TF over GST control); with ETV3 it was 1.02 fold enrichment (6-mer frequency, TF over GST control). In addition, the binding signal in the assay with ETV6 was 1.13 fold enrichment (6-mer frequency, TF over GST control).

Take TTGAAC: the binding signal in the assay with ERF is 1.16 fold enrichment (6-mer frequency, TF over GST control); with ETV3L, 1.17 fold enrichment (6-mer frequency, TF over GST control); with ETS2, 1.17 fold enrichment (6-mer frequency, TF over GST control); with SPDEF it was 1.06 fold enrichment (6-mer frequency, TF over GST control); with ETV7, 1.18 fold enrichment (6-mer frequency, TF over GST control); with ETV3, 1.14 fold enrichment (6-mer frequency, TF over GST control). For the same sequence, the binding signal in the assay with ETV6 was 1.1 fold enrichment (6-mer frequency, TF over GST control).

Source of the values: publication PMC7862700, “An all-to-all approach to the identification of sequence-specific readers for epigenetic DNA modifications on cytosine”.
